# Most compounds without a hit are left out; they make up all but 6.1% or so of the library.
# HepG2 viability: qHTS for Inhibitors of TGF-b: Cytotox Counterscreen; HepG2 CAGA-GFP viability, ATP luminescence, 18 h; Potency, µM (highest dose often 46.1 µM), without a hit: top-dose activity change, negative = cytotoxicity, most hits filed as cytotoxic; AID 588856, 2011; 410,000 compounds, 0.76% hits
#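 CellTiter-Glo luminescence gave cytotoxicity after 18 hours at 37 degrees C. The cells were HepG2 CAGA-GFP in 1% FBS DMEM, stimulated with 500 pg/mL TGF-beta after compound addition. %Activity was normalised to no-cell wells (complete cell-killing) and DMSO (no toxicity), and curves were fitted and classified.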
# ATXN2 expr inh: Primary qHTS for Inhibitors of ATXN expression. Potency, µM (series often up to 57 µM), inactives show top-dose activity change, negative = inhibition, actives largely listed as inhibitors. 360,000 compounds, 0.72% hits. HEK-293 ATXN2-luciferase reporter, luminescence, 24 h; further: on the % scale 0 is the no-effect control and ±100 the full control effect; nearly all actives have a fitted effect of over 55% in size
#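 qHTS (up to 57 uM final) was run with 24 h compound exposure of reporter cells at 37 °C. Each well was multiplexed: SteadyGlo luminescence measured ATXN2-luciferase expression after a fluorogenic Gly-Phe-AFC viability readout (25 uM final).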
# RORg inh: qHTS for inhibitors of ROR gamma transcriptional activity; Nuclear receptor ROR-gamma (Mus musculus), P51450; 310,000 compounds, 5.4% hits; Drosophila S2 Gal4-RORgamma UAS-luciferase reporter, 20 h; Potency, µM (top dose mostly 53.6 µM), inactives show at the highest dose activity change, negative = inhibition, actives largely listed as inhibitors; further: on the % scale 0 is the no-effect control and ±100 the full control effect; nearly all actives have a fitted effect of over 60% in size
# Target sequence (P51450 whole entry, looked up, the tested form may be a part): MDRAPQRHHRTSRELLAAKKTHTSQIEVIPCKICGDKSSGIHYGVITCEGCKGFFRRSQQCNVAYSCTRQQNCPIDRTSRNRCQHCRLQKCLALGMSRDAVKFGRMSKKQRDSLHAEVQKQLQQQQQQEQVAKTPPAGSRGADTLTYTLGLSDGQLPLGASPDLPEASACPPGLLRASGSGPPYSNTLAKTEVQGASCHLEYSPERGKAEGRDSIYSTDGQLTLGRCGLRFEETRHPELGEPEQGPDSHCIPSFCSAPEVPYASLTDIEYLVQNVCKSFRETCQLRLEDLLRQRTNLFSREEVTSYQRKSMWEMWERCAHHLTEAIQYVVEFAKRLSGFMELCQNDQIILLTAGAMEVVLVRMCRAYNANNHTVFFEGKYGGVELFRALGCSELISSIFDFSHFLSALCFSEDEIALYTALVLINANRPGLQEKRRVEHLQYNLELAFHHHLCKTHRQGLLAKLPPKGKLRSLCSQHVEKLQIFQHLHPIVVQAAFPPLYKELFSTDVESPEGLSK
#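 Compounds are pin-transferred onto Drosophila Schneider cells expressing a copper-inducible Gal4–ROR gamma transactivation domain fusion. After 1 hr, copper sulfate is added to 700 uM final; luciferase is read 20 hr later.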
# Gal4-VP16 FLuc: VP16 counterscreen qHTS for inhibitors of ROR gamma transcriptional activity. Drosophila S2 Gal4-VP16 UAS-luciferase, luminescence, 20 h. Potency, µM (series often up to 53.6 µM), for inactives: top-dose activity, negative = inhibition, most hits filed as inhibitors. 310,000 compounds, 3.5% hits;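 further: Gal4-VP16 expression switched on by copper sulfate through the metallothionein promoter; on the % scale 0 is the no-effect control and ±100 the full control effect; nearly all actives have a fitted effect of over 50% in size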
# TGFb SMAD3 inh: qHTS for Inhibitors of TGF-b; 410,000 compounds, 1.2% hits; HepG2 CAGA-GFP TGF-b/SMAD3 reporter, GFP fluorescence, 18 h; TGF-beta stimulated, 500 pg/mL final; Potency, µM (top dose mostly 46.1 µM), for the others: top-dose activity, negative = inhibition, hits mostly inhibitors; AID 588855, 2011; further: on the % scale 0 is the no-effect control and ±100 the full control effect; nearly all actives have a fitted effect of over 65% in size
#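 First, reporter cells (HEPG2 CAGA-GFP) rested 2 h at 37 degrees C. Next, compounds were pinned in and TGF-beta added to 500 pg/mL final. After 18 h, GFP was imaged per cell and summed per well.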
# ATXN viability: Viability Counterscreen for Primary qHTS for Inhibitors of ATXN expression. Potency, µM (titrated, usually from 56.7 µM), usual class: cytotoxic. S2 cells (HEK-293 line with an ATXN2-luciferase reporter) viability, CellTiter-Fluor protease fluorescence, 24 h. 400,000 compounds, 0.49% hits. AID 651635, 2014; further: nearly all actives have a fitted effect of over 40% in size
# * hit, by the source's call; i = inactive; ? = inconclusive; . = not tested or not shown. The call rests on the fitted dose curve; in most records, active means well fitted curve in the direction sought with a large enough effect; inconclusive means small, poorly fitted or top-dose-only effect, or another doubt; inactive means no such curve, though single readings can be large; an effect the other way counts as inactive or inconclusive. Potency means the concentration at half of the fitted maximal effect.
SMILES,HepG2 viability,ATXN2 expr inh,RORg inh,Gal4-VP16 FLuc,TGFb SMAD3 inh,ATXN viability
O=C(CSc1nc2sc3c(c2c(=O)n1-c1ccccc1)CCCC3)N/N=C/c1ccc(C(=O)O)cc1,0%,2%,-4%,-6%,-9%,i
CN(N=O)c1ccc2c(c1)Cc1ccccc1-2,-62%,.,.,.,-22%,.
C[C@H]1CN([C@@H](C)CO)C(=O)Cc2cc(NS(=O)(=O)c3ccc(Cl)cc3)ccc2O[C@@H]1CN(C)C(=O)Nc1cccc2ccccc12,-1%,-6%,.,.,-24%,i
CCN(CC)c1ccc(/C=C/c2ccncc2)cc1,-38%,.,.,.,88%,.
O=C(N/N=C/c1cc(Br)ccc1O)c1ccccc1Cl,-48%,?,0.56µM*,2.5µM*,?,i
COc1ccccc1NC(=S)NC(=O)/C=C/c1ccco1,-11%,4%,13µM*,20µM*,?,?
Cc1c(NC(=S)N/N=C/c2ccc(N(C)C)cc2)c(=O)n(-c2ccccc2)n1C,14%,-16%,18µM*,?,0%,i
Cc1onc(-c2ccccc2)c1C(=O)Nc1nnc(C(C)C)s1,-2%,1%,-33%,-18%,-1%,i
COc1cccc(NC(=S)Nc2ccc(Br)cc2Cl)c1,0%,12%,-2%,0%,3%,i
Cc1ccc(-c2nnc(Nc3ccc(F)cc3)c3ccccc23)cc1S(=O)(=O)NC(C)C,0%,11%,.,.,-9%,i
O=c1c(N2CCc3ccccc3C2)csc2ccc(Cl)cc12,-26%,11%,.,.,-1%,?
COCCCOc1cc(C[C@@H](C[C@H](N)[C@@H](O)C[C@H](C(=O)NCC(C)(C)C(N)=O)C(C)C)C(C)C)ccc1OC,.,6%,.,.,.,i
Cc1cc(C)nc(NC(=O)/C=C/c2ccccc2Cl)n1,1%,53%,?,2%,-6%,i
O=C(/C=C/Nc1ccc(F)cc1Br)c1ccccc1,-38%,-55%,2.5µM*,7.1µM*,-3%,i
COc1ccc(N=C2NN=C(c3ccc4c(c3)OCCO4)CS2)cc1,13%,6%,6%,24%,?,i
Cc1[nH]c2ccccc2c1/C=N/NC(=S)NC(C)C,-14%,-13%,2.5µM*,7.1µM*,4%,i
Cc1nc(Nc2n[nH]c3c2CN(C(=O)N[C@H](CN(C)C)c2ccccc2)C3(C)C)c2sccc2n1,.,17µM*,.,.,.,.
COc1ccc(NC(=O)CN2C(=O)CCc3cc(S(=O)(=O)N4CCOCC4)ccc32)c(OC)c1,-10%,-6%,.,.,?,i
CC(O)(c1cccc(F)c1)c1nc(-c2cccc(F)c2)cs1 (centres undefined),-50%,-2%,.,.,7.9µM*,i
CC(C)CN(CC(C)C)C(=O)C1CCCN(S(=O)(=O)c2ccc3c(c2)oc(=O)n3C)C1 (centres undefined),2%,7%,.,.,-2%,i
O=C(Nc1nnc(-c2ccco2)o1)c1cccc(N2C(=O)CCC2=O)c1,12%,12%,-33%,4%,3%,i
O=S(=O)(c1ccc(Oc2ccc3c(c2)OCO3)c(S(=O)(=O)N2CCOCC2)c1)N1CCOCC1,-85%,.,.,.,18%,.
COc1ccc(S(=O)(=O)N2c3ccccc3OCC2C)cc1 (centres undefined),-2%,?,?,-5%,?,?
O=C(Nc1ncc([N+](=O)[O-])s1)c1ccc2c(c1)OCO2,-64%,2.2µM*,1.8µM*,2.5µM*,?,?
Cc1cccc(CC2S/C(=N/N=C/c3ccco3)NC2=O)c1 (centres undefined),-9%,?,0.89µM*,5.6µM*,?,i
SMILES,HepG2 viability,ATXN2 expr inh,RORg inh,Gal4-VP16 FLuc,TGFb SMAD3 inh,ATXN viability
CCCCOC(=O)c1ccc(NC(=O)Cn2nnc3sc4c(c3c2=O)CCCC4)cc1,-14%,-3%,.,.,-22%,i
Cc1nc2ccc(Br)cn2c1C(=O)N/N=C\c1ccc(C(C)C)cc1,-7%,.,5.6µM*,5µM*,4%,?
CC1=CC(=O)C(C(C)C)=C/C1=N/OS(=O)(=O)c1ccccc1,-99%,.,2.8µM*,2µM*,5µM*,3.2µM*
CSc1nc(C2CC2)cc(-c2cccs2)c1C#N,-34%,-2%,17%,-2%,5.6µM*,i
CC(C)(C)n1ncc2c(=O)n(CC(=O)c3ccccc3)cnc21,7%,54%,?,?,?,i
Cc1cccc(Cc2c(C)nc3c(-c4ccccc4)c(C)[nH]n3c2=O)c1,-31%,13µM*,.,.,2.5µM*,?
Cc1ccc(C(=O)N/N=C\c2ccc3c(c2)OCO3)cn1,-4%,1%,-20%,-8%,-4%,i
CCCS(=O)(=O)N1CC(=O)N(c2ccc(Cl)cc2C)C(C)(C(=O)NC2CCCC2)C1 (centres undefined),-16%,.,.,.,-23%,.
COc1ccc(-c2noc(-c3cccnc3NCc3ccco3)n2)cc1,11%,92%,.,.,0%,i
CC(=O)N[C@@H]1[C@H](O[C@@H]2c3ccc(c(Cl)c3)Oc3cc4cc(c3O[C@H]3O[C@H](CO)[C@@H](O)[C@H](O)[C@H]3NC(=O)CCCCCCCC(C)C)Oc3ccc(cc3Cl)C[C@H]3NC(=O)[C@H](N)c5ccc(O)c(c5)Oc5cc(O)cc(c5)[C@H](NC3=O)C(=O)N[C@H]4C(=O)N[C@H]3C(=O)N[C@@H]2C(=O)N[C@@H](C(=O)O)c2cc(O)cc(O[C@H]4O[C@H](CO)[C@@H](O)[C@H](O)[C@H]4O)c2-c2cc3ccc2O)O[C@H](CO)[C@@H](O)[C@@H]1O,.,-3%,.,.,.,.
O=C(CCl)N=c1sccn1Cc1ccc(Cl)cc1Cl,13µM*,-35%,?,?,?,?
CCC(C)Sc1cc(-c2nc3ccc(C)cn3c2NCc2ccccc2)ccc1OC (centres undefined),-40%,18µM*,.,.,13µM*,10µM*
CCc1nnc(NC(=O)c2ccc(S(=O)(=O)N3CCc4ccccc4C3)cc2)s1,8%,2%,-13%,-7%,1%,i
Cc1[nH]c2ccccc2c1C(=O)C(=O)NC1CC(=O)N(c2cccc(F)c2)C1 (centres undefined),-1%,.,.,.,1%,.
COCCCNC(=O)c1sc2nc(C)c(C(=O)Nc3ccc(C)cc3C)c(-c3ccccc3Cl)c2c1N,-4%,-7%,.,.,0%,i
CCc1cc(C(=O)c2ccc(OC)cc2)c(NC(=O)CN2CCCCC2)s1,3%,.,7.1µM*,-24%,1%,i
COc1cc(Cl)c(C)cc1NC(=O)c1cc2c(Cl)nc3ccc(C)cc3c2s1,6%,.,.,.,4%,.
O=C(NCc1cccnc1)[C@@H]1CC=C[C@@H]2CCN(Cc3ccc(Cl)c(Cl)c3)C(=O)[C@@H]21,-5%,-13%,.,.,11µM*,i
C(=C\c1ccco1)/c1ccc2ccccc2n1,i,-31%,12%,4%,?,i
CCOC(=O)c1c(-c2ccc(C)o2)csc1NC(=S)NC(=O)c1cccs1,-32%,4%,1.4µM*,2.5µM*,?,i
CC(C)(C)OC(=O)NCCCC[C@@H](C(=O)NCCCCCCCCCCC(=O)N1CCN(C(=O)OC(C)(C)C)CC1)n1cc(CCO)nn1,-14%,?,.,.,?,35µM*
C/C(=N\Nc1cccc2cccnc12)c1ccc[nH]1,-14%,102%,3.5µM*,3%,-2%,i
